Compound activity from PubChem.
Only some compounds are listed: those with a hit (about 2.5% of all), similar ones and a draw of the others.
Pol beta inh – inhibitors of human DNA polymerase beta. P06746. Pol beta primer extension/strand displacement, fluorescence kinetic. Potency, µM (highest dose often 114 µM), for the others: top-dose activity change, negative = inhibition, usual class: inhibitors. 340,000 tested, 1.3% active. AID 485314; further: on the % scale 0 is the no-effect control and ±100 the full control effect
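Human Pol beta at 10 nM; strand-displacement substrate 50 nM final. Compound exposure 15 min at room temperature before start, reaction 10 min at room temperature.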
APE1 inh – blocks human APE1 abasic DNA cleavage. Potency, µM (highest dose often 65.8 µM), for inactives: top-dose activity change, negative = inhibition, most hits filed as inhibitors. P27695. 350,000 tested, 0.35% active. recombinant APE1, TAMRA/BHQ-2 abasic DNA cleavage fluorescence;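 further: plate controls were vehicle for no effect and reference inhibitor for full effect; nearly all actives have a fitted effect of over 55% in size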
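Kinetic fluorescence read (525 ex/598 em nm, three reads 60 s apart) of AP-site incision; signal = third minus first read. Enzyme 0.75 nM, dual-labelled THF duplex 50 nM, compound preincubation 15 min RT.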
POLI inh – blocks human DNA polymerase iota activity. Potency, µM (highest dose often 115 µM), without a hit: top-dose activity, negative = inhibition, hits mostly inhibitors. Q9UNA4. 390,000 tested, 1% active. Pol iota fluorescent replication assay, 10 min
Target sequence (Q9UNA4 whole entry, looked up): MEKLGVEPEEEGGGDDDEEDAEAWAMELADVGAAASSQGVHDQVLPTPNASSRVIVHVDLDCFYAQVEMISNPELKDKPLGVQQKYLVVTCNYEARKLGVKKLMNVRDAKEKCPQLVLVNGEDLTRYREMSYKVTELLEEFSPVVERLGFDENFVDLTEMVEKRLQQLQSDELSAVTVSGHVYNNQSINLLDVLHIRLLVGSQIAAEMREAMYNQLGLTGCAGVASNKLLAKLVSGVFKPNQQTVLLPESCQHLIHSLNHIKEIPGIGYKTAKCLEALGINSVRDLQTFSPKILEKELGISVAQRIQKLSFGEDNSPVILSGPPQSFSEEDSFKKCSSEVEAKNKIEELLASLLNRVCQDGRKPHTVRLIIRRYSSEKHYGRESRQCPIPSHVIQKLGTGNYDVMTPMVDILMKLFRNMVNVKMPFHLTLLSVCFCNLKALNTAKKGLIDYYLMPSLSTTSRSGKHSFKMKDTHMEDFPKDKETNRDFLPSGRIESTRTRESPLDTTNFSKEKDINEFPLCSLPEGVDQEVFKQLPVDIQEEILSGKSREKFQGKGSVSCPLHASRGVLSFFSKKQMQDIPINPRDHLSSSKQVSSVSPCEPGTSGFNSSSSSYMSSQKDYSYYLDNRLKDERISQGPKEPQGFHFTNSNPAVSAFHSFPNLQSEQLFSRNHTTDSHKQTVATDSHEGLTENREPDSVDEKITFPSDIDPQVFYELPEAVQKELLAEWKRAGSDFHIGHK
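Pol iota at 10 nM preincubated 15 min with compounds at room temperature; reaction started with fluorescent substrate, 50 nM final. Fluorescence read kinetically at 0 and 10 min; buffer-only wells as negative control.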
L3MBTL1 inh – blocks human L3MBTL1 | Q9Y468 | AlphaScreen L3MBTL1–H3K9me1 peptide binding | Potency, µM (highest dose often 57.1 µM), inactives show top-dose activity, negative = inhibition, hits mostly inhibitors | 230,000 tested, 0.66% active; further: on the % scale 0 is the no-effect control and ±100 the full control effect; nearly all actives have a fitted effect of over 60% in size
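L3MBTL1 50 nM + b-AHA-H3(1-15)K9me1 75 nM, 30 min RT; compound added, 30 min RT; streptavidin donor/Ni-chelate acceptor beads 10 ug/mL each final, 30 min RT dark; AlphaScreen read.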
POLH inh – DNA polymerase eta (human) inhibition. Q9Y253. recombinant Pol eta, fluorescent DNA replication assay. Potency, µM (titrated, usually from 114 µM), for the others: top-dose activity change, negative = inhibition, actives largely listed as inhibitors. 390,000 tested, 1.2% active; further: on the % scale 0 is the no-effect control and ±100 the full control effect
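Pol eta (10 nM) was preincubated with compounds for 15 min at room temperature, after which fluorescent replication substrate (50 nM final) was added to start the reaction. Fluorescence was read kinetically at 0 and 10 min.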
POLK inh – inhibitors of human DNA polymerase kappa; Q9UBT6; purified Pol kappa, fluorescent DNA synthesis assay, 10 min; Potency, µM (titrated, usually from 107 µM), without a hit: top-dose activity, negative = inhibition, actives largely listed as inhibitors; 400,000 tested, 0.53% active; further: on the % scale 0 is the no-effect control and ±100 the full control effect
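First, compounds were pin-transferred onto 10 nM Pol kappa. After 15 min at room temperature, substrate was added to 50 nM final. Fluorescence was then measured kinetically at 0 and 10 min.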
Active calls of the source: *; ? = inconclusive; . = no result given; ! = not active in a repeat; [ ] = remark or other dose. The call rests on the fitted dose curve; in most records, active means well fitted curve in the direction sought with a large enough effect; inconclusive means small, poorly fitted or top-dose-only effect, or another doubt; inactive means no such curve, though single readings can be large; an effect the other way counts as inactive or inconclusive. Potency means the concentration at half of the fitted maximal effect.

SMILES	Pol beta inh	APE1 inh	POLI inh	L3MBTL1 inh	POLH inh	POLK inh
N#Cc1ccc(-c2cccnc2)nc1SCC(=O)Nc1sc2c(c1C#N)CCC2	?	-9%	14µM*	-11%	79µM*	79µM*
Cc1cc(=O)n(C)c(=O)n1CCCCCN1CCCC1	12%	6%	18%	28µM*	-6%	-1%
COC(=O)C1=C(C)N(Cc2ccccc2)C2=C3C(=O)CCCC3[C@@](O)(C(=O)OC)C(=O)N2C1c1ccccc1 (stereo partly drawn)	.	-11%[12.4 µM]	.	.	.	.
Cc1ccc2nc(-c3ccc(C)c(NC(=O)COc4ccc(Br)cc4)c3)oc2c1	.	.	-5%	.	.	3%
CCOc1cc(/C=C2/C(=N)N3N=C(CC)SC3=NC2=O)ccc1OC(=O)c1ccco1	-8%	-11%	?	.	-4%	-11%
CCn1c(SCC(=O)NC(=O)NCc2ccco2)nc2sc(C)c(C)c2c1=O	20µM*	?	28µM*	.	?	?
COc1ccc(/C=N/NC(=O)c2ccc3nc[nH]c3c2)cc1OC	16µM*	-3%	13µM*	-1%	-15%	?
Cc1ccc(C(=O)C2=C(O)C(=O)N(Cc3ccco3)C2c2cccc(Cl)c2)o1 (stereo not drawn)	-18%	-2%	56%	.	-14%	3%
N#C/C(=C\c1ccc(-c2ccc([N+](=O)[O-])cc2)o1)C(=O)Nc1nc(-c2cccs2)cs1	?	0%	14µM*	.	32µM*	?
COc1cc2nc(C3CCC3)nc(N3CCN(c4ccccc4OC)CC3)c2cc1OC	-18%	-7%	-14%	28µM*	-23%	-17%
c1ccc(Nc2c(-c3ccco3)nc3ccccn23)cc1	3%	0%	46%	-4%	-7%	-5%
COc1cc(S(=O)(=O)N2CCOCC2)cc(C(=O)NCC(c2cccs2)N2CCOCC2)c1OC (stereo not drawn)	.	-10%	22%	5%	-16%	-5%
O=c1[nH]c(/C=C/c2cccc3ccccc23)nc2ccccc12	3%	5%	83%	0%	-14%	-4%
CCCCn1c2ccccc2c2nnc(SCC(=O)Nc3ccc(NC(C)=O)cc3)nc21	14µM*	.	-11%	.	-5%	-1%
CCOC(=O)N1CCC(N2Cc3cccc(C(=O)NCc4ccccc4OC)c3C2=O)CC1	14%	-1%	-15%	-9%	-2%	-8%
COc1ccc(/C=N/NC(=O)c2[nH]nc3c2CCc2ccccc2-3)cc1OC	11µM*	-3%	-52%	10%	?	?
COc1ccccc1NC(=O)CSc1sc2c(O)cc(=O)[nH]c2c1C#N	0.56µM*	58%[12.4 µM]	2.8µM*	.	20µM*	50µM*
Cc1nc2c(C(=O)N3CCN(c4ccccn4)CC3)cnn2c(C)c1Cc1cccc(Cl)c1	3%	14%	89µM*	-3%	-18%	-8%
N#CC(C#N)=c1ccc2c(c1)NC1(CCCCC1)N=2	1%	?	2%	28µM*	-15%	-31%
O=C(/C=C/c1c[nH]c2ccccc12)c1cccc2ccccc12	6%	-6%	22%	-5%	?	-3%
COc1cc(CCC(=O)OCC(=O)Nc2ncc(Cl)cc2Cl)cc(OC)c1OC	79µM*	-2%	?	-3%	11µM*	-26%
C=C1C=C(C(F)F)n2ncc(C(=O)NCCc3ccc(OC)c(OC)c3)c2N1	.	23%	.	.	.	.
CCOC(=O)c1ccc(NC(=O)C2=C(C)Nc3nc(SCc4ccc(Cl)cc4)nn3C2c2ccc(OC)cc2)cc1 (stereo not drawn)	-7%	.	-4%	.	3%	3%
Cc1cccc(C(=O)NCC(=O)OC(C)C(=O)Nc2ccc(Cl)cn2)c1 (stereo not drawn)	.	22%	-1%	21%	-14%	-1%
O=C(CCN1C(=O)/C(=C/c2cccs2)SC1=S)Nc1ccc(C(=O)O)c(O)c1	?	-17%	18%	.	40µM*	-3%
Cc1ccc(/C=C2\C(=N)N3N=C(CC(=O)N4CCOCC4)SC3=NC2=O)o1	?	17%	?	.	28µM*	?
